In PubChem BioAssay AID652017 (The Scripps Research Institute Molecular Screening Center, 2013):
Among all 370,000 compounds or so, about 3,800 (1%) were called active. For the sample, actives were picked, then their nearest neighbours and some compounds at random. A number with no mark means an inactive call. No stated cut-off is given here; in the data, active means activation above about 7.8%; inactive means the rest.

Test: SMARCA2 (BRM) function activators, primary screen, cell-based, luminescence, high throughput (AID 652017);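 further: 0% = vehicle wells and 100% = reference activator wells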
Settings: MG213 cells, MMTV-luciferase reporter, dexamethasone, overnight; at 9.1 µM; active compounds read high

Compound	activation
COc1ccc(Cl)cc1C(=O)NNC(=O)c1nc2nc(C)cc(C)n2n1	-0.45%
CC(=O)Cn1ncc(N2CCOCC2)c(Br)c1=O	-2.3%
COC(=O)Cc1nnn2c1[C@H](C)[C@H](c1ccccc1[N+](=O)[O-])OCC2	9.58% (active)
CCC(=O)Nc1ccc2c(c1)C(=O)N(C)[C@@H]1CC[C@@H](CC(=O)NCCc3ccccc3)O[C@H]1CO2	-2.13%
CC(=O)OC12CCCN(C1)/C(=C/c1ccncc1)C2 (stereo not given)	-3.2%
CCC(C)(C)c1ccc(Oc2ccc(NC(=O)COC(=O)C3=COCCO3)cc2)cc1	-10.1%
CCCCOCCCNC(=O)C[C@H]1C[C@@]2(C(=O)OC)C(=C[C@H](C(C)(C)C)O[C@@H]2C)N(CCc2ccc(OC)c(OC)c2)C1=O	-1.39%
COc1ccc(CC2c3cc(OC)c(OC)cc3CC[N+]2(C)CCC(=O)OCCCCCOC(=O)CC[N+]2(C)CCc3cc(OC)c(OC)cc3C2Cc2ccc(OC)c(OC)c2)cc1OC (stereo not given)	11.4% (active)
COC(=O)Cc1ccc(NC(=S)NCc2ccco2)cc1	-1.02%
O=C(Nc1ccc2nccnc2c1)c1ccco1	9.43% (active)
Cc1ccc(Cl)cc1NC(=O)C1CCN(S(C)(=O)=O)CC1	-0.58%
C#CCN([C@H](C(=O)OC)C(C)CC)S(=O)(=O)c1ccccc1Br (stereo not given in full)	-1.68%
CC(C)CNc1cccc2c1S(=O)(=O)N(Cc1cn(Cc3ccccc3C(F)(F)F)nn1)Cc1ccccc1O2	-2.65%
COC(=O)C1CN(Cc2cn(Cc3ccc(F)cc3)nn2)CCS(=O)(=O)N1Cc1ccc(Cl)cc1 (stereo not given)	-3.03%
CC(=O)Nc1ccc(Nc2c3ccccc3nc3ccccc23)cc1	8.59% (active)
COc1ccc(/C=N/NC(=O)c2cc(-c3cccc(C)c3)nc3ccccc23)cc1O	8.84% (active)
CC(=O)Nc1ccc(S(=O)(=O)NCC2CCC(C(=O)NCCc3ccccc3)CC2)cc1 (stereo not given)	-3.64%
FC(F)(F)c1cccc(-c2nc3ccccc3n2C(c2ccccc2)c2nc3ccccc3[nH]2)c1 (stereo not given)	9.93% (active)
O=C(CSc1nnc(-c2ccccn2)n1-c1ccccc1)Nc1ccc2cn[nH]c2c1	0.38%
CC(=O)Nc1cc(-c2cccc(CO)c2)cn2c(-c3cccc(C(F)(F)F)c3)cnc12	-2.27%
C=C(C)C1CC23C(=O)C4(C(=O)c5ccccc5)C[C@@]5(C)CCC(CC2C1(C)C)(C4=O)C35OC (stereo not given in full)	-5.25%
CC(C)(C)n1nc(C2CC2)c(Br)c1NC(=O)c1ccccc1F	-3.81%
CC(C)CSc1nnc(-c2cccnc2)n1Cc1ccccc1	-4.95%
CCOC(=O)C(=O)N(Cc1ccccc1)c1ccccc1C(=O)Nc1cc(OC)ccc1OC	-5.19%
CCc1cc2c(=O)c(-c3nc4ccccc4n3C)c(CCCC(=O)O)oc2cc1OC(=O)C(C)(C)C	-2.32%

Compound	activation
C[C@H](C(=O)N(C)c1ccccc1)[C@@H](O)c1ccc2ccccc2c1	-2.92%
O=C(O)c1cccc(N=NN2CCCCCC2)c1	17.7% (active)
COC(=O)[C@]12C[C@H](CC(=O)NCCc3ccccc3OC)C(=O)N(Cc3ccco3)C1=C[C@H](C(C)C)O[C@@H]2C1CC1	-4.32%
CCCCOc1ccc(Cl)cc1CSc1nncn1N	1.44%
COc1ccc2c(c1)CN1CN(CCc3ccccc3)S(=O)(=O)CC21 (stereo not given)	5.9%
COc1ccc(CN(C)Cc2nc3cc(OC)c(OC)cc3c(=O)[nH]2)c(OC)c1	-2.98%
CCOc1ccc(OCc2cccc(C(=O)N(CC)CC)c2)cc1	6.12%
CC(NC(=O)c1ccc(Cl)cc1)C(=O)N1CCCCC1 (stereo not given)	0.9%
COc1ccc(-c2cc(C(=O)NC(Cc3c[nH]c4ccccc34)C(=O)O)c(C)o2)cc1OC (stereo not given)	3.58%
CCOC(=O)CNC(=O)N(C)[C@H]1C[C@H]2c3[nH]c4c(-c5ccc6c(c5)OCO6)cccc4c3CCN2C(=O)[C@H]1[C@H](C)O	-1.46%
CCOC(=O)CSc1nc(C)cc2c1C(=O)OC2	-2.43%
Cc1cccc(NC(=O)C[C@H]2CC[C@H]3[C@@H](COc4ccc(NC(=O)Nc5ccccc5)cc4C(=O)N3C)O2)c1	2.72%
Cc1ccccc1C(=O)O	-3.71%
COCC(C)n1c(SCc2ccc(C(=O)OC)o2)nc2ccccc2c1=O (stereo not given)	9.35% (active)
Cc1ccsc1C(=O)N/N=C/c1ccc([N+](=O)[O-])cc1	11.6% (active)
O=Cc1ccc(OCc2cn3ccccc3n2)cc1	-6.54%
Cc1cc(C)c2nc(N3CCC(C(=O)NCCN4CCOCC4)CC3)sc2c1	-1.84%
Cc1ccc(C)c(C(C)NC(=O)C2CCCO2)c1 (stereo not given)	-1.74%
O=C1C2CCCN2C(=O)N1CCCCN1CCN(c2cccc(C(F)(F)F)c2)CC1 (stereo not given)	2.48%
CC(=O)n1cc([C@H]2C=C(C(=O)N3CCOCC3)O[C@@H](OCc3ccc(CO)cc3)C2)c2ccccc21	-0.72%
O=C(OC12CCCN(C1)/C(=C/c1cccnc1)C2)C1CCCC1 (stereo not given)	-1.64%
CC1Cc2ccccc2N1C(=O)CSc1nc2ccccc2o1 (stereo not given)	1.43%
COCC1CCN(C(=O)C2CCC(=O)N(Cc3cccc(C(F)(F)F)c3)C2)CC1 (stereo not given)	13.1% (active)
CCC(=O)c1c[nH]c(C(=O)NCC2CCCO2)c1 (stereo not given)	1.33%
O=C(CSc1nc2ccccc2nc1N1CCCCC1)N1CCN(S(=O)(=O)c2cccc([N+](=O)[O-])c2)CC1	5.57%
